Assay outcomes as filed in PubChem.
F-actin modifier – cytoskeleton assembly modification; AID 836; HUVEC TNFa F-actin phalloidin imaging, high content; 91,000 tested, 0.18% active; inhibition, % at 2 µM;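 active = inhibition above the batch mean plus 3 SD and confirmed as a hit by visual image inspection, cut at about 30% in these data, passing the limit was not always enough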
TNFa cytotox – HUVEC cytotoxicity counter-screen, TNF alpha stimulated; HUVEC TNFalpha-stimulated, Hoechst cell count, imaging; cell count reduction, % at 2 µM; 93,000 tested, 0.17% active;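 active = cell count reduction exceeding the screen mean by over 5 SD, scaled to untreated wells per plate, cut at about 78% in these data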;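 note: cells counted after 24 h of TNF alpha exposure following the 1 h pretreatment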
VCAM1 TNFa inh – reduces TNF alpha induced VCAM1 expression in HUVEC; HUVEC TNFa-induced VCAM-1 immunofluorescence, high-content imaging; inhibition, % at 2 µM; 95,000 tested, 0.48% active; AID 802;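 active = inhibition above the batch mean plus 3 SD, with images confirmed as a hit by eye, cut at about 37% in these data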;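 note: 0% = TNF-stimulated DMSO wells and 100% = unstimulated control wells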
E-sel TNF inh – blocks E-selectin expression induced by TNF alpha. HUVEC TNFa-induced E-selectin immunofluorescence, high content. inhibition, % at 2 µM. 120,000 tested, 0.71% active;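 active = inhibition above the batch mean plus 3 SD, and confirmed as a hit on visual image review, cut at about 43% in these data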;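 note: 0% = TNF-stimulated DMSO wells and 100% = unstimulated control wells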
The depositor's hits bear a star; ? = inconclusive; . = no result shown. The list is not random: actives were taken first. Their share in the collection is about 1.1%.

SMILES	F-actin modifier	TNFa cytotox	VCAM1 TNFa inh	E-sel TNF inh
Cc1ccc(NC(=O)N2CCC(C(=O)NCCC3=CCCCC3)CC2)cc1	-4.5	13.5	3.9	40.0*
O=C(O)c1ccc(-c2ccccc2Cl)o1	.	.	.	-21.2
O=C(C1CCC1)N1CCc2cc(S(=O)(=O)Nc3ccc4c(c3)OCCO4)ccc21	-33.9	62.7	83.0*	0.6
Cc1cc(C)c(C#N)c(=N)o1	19.1	10.0	-2.6	61.6*
O=[N+]([O-])c1ccc(O)c(/C=N/Nc2ccc(Cl)nn2)c1	24.8	14.6	63.4*	100.0*
OCCNCC(O)Cn1ccc2ccccc21 (configuration not stated)	.	.	100.0*	-19.5
COC(=O)CN(c1ccc2c(c1)OCCO2)S(=O)(=O)c1ccccc1	-8.2	7.0	10.2	10.5
O=C(Nc1cccnc1)c1coc(=O)c2ccccc12	54.8*	58.7	-6.8	.
COc1ccc(OC)c2sc(NC(=O)CCS(=O)(=O)c3ccccc3)nc12	6.7	4.1	49.5*	93.0*
C#CC(=O)N(c1cccc(OC)c1)C(C(=O)NC1CCCC1)c1cccs1 (configuration not stated)	-25.7	21.5	?	99.2*
COC(=O)CN1C(=S)N(c2ccc(Cl)cc2)C(=O)C1CC(=O)Nc1ccc(Cl)cc1 (configuration not stated)	.	.	.	57.0*
O=C(COC(=O)CNC(=O)c1ccco1)NCc1ccc(F)cc1	.	.	.	-27.5
O=C1CCN(S(=O)(=O)c2ccc(Br)cc2)CCN1	.	.	.	-0.5
C=CCc1ccc(OCCOc2cccc3ccc(C)nc23)c(OC)c1	-10.6	-3.0	-13.7	11.7
N#C/C(C(=O)NCc1ccco1)=C1/SC(Cc2ccc(Cl)cc2)C(=O)N1c1ccccc1 (configuration not stated)	-5.5	-8.3	-14.6	-3.9
O=C(CN1CCN(Cc2ccccc2Cl)C1=O)NCc1ccco1	11.1	-22.7	4.2	63.5*
O=C(COC(=O)c1ccccc1OCc1ccc(Cl)cc1)NC1CC1	23.2	-17.2	3.1	-18.9
COc1ccc(C2CC(C(F)(F)F)n3nc(C(=O)O)c(Br)c3N2)cc1 (configuration not stated)	4.8	14.8	11.9	26.0
CCCCN(Cc1ccccc1)C(=O)C1CCN(S(=O)(=O)c2c(C)noc2C)CC1	.	-6.0	-1.1	-5.7
CCOC(=O)c1[nH]c(C)c(C(=O)N2CCc3ccccc32)c1C	-14.8	57.8	53.7*	16.5
Cc1cccc(NC(=O)Cn2c(=O)oc3ccccc32)c1	-0.7	-46.2	-10.2	3.0
O=C(CCc1ccccc1)Nc1ncc2c(n1)CCCC2=O	-6.6	-14.2	-3.8	72.4*
Cc1nc2sc(C(c3ccc(Cl)cc3)N3CC(C)OC(C)C3)c(O)n2n1 (configuration not stated)	26.8	37.1	36.5*	10.0
CCOC(=O)c1cnc2ccc(C(=O)OC)cc2c1Nc1cccc(C(=O)O)c1	.	.	.	3.5
CCn1c(SCC(=O)N2CCN(c3cccc(Cl)c3)CC2)nc2ccccc2c1=O	-6.3	-0.8	96.1*	-30.8
SMILES	F-actin modifier	TNFa cytotox	VCAM1 TNFa inh	E-sel TNF inh
COc1ccc(C2=NNC(c3cccs3)=Nc3ccc(OC)cc32)cc1	-15.7	-17.8	8.6	74.3*
O=C1N2CCSC2=NC1(Nc1ccccn1)C(F)(F)F (configuration not stated)	24.5	-17.6	85.5*	.
COc1ccc(C(=O)C(CN2CCOCC2)c2ccccc2)cc1 (configuration not stated)	.	0.4	51.2*	-23.7
COc1cc(C2C(C#N)=C(C)NC3=C2C(=O)c2ccccc23)cc(OC)c1OC (configuration not stated)	-10.2	63.0	89.1*	.
CCCC(=O)NC(C)c1nc2ccccc2n1C(C)C (configuration not stated)	.	.	.	-19.3
c1nc(NCCN2CCOCC2)c2sc3nc(N4CCOCC4)c4c(c3c2n1)CCC4	.	.	.	65.5*
O=C(Nc1scc(-c2ccc(F)cc2)c1C(=O)O)c1ccco1	-43.4	34.4	-44.4	20.0
O=C(c1ccc2snnc2c1)N1CCSCC1	-45.3	83.7*	78.5*	.
COc1ccc2[nH]c(C)c(CCN3C(=O)C4C5C=CC(C5)C4C3=O)c2c1 (configuration not stated)	-3.1	-30.3	16.1	70.2*
Cn1c(SCc2ccc(C#N)cc2)nnc1-c1cccc(Cl)c1	2.7	-4.1	3.1	60.1*
CC1CCN(C(=O)/C(=C/c2ccccc2Cl)c2ccccc2)CC1	-7.4	-7.0	-13.4	-32.1
